Entries with a potency or affinity are not part of this list. A number with no mark means an inactive call. No rule for the calls is given here.
Assay: A2780 cell killing – plate reader, dry powder samples, cytotoxicity control, dose response (AID 743046);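 also: 0% = neutral control wells and -100% = cytotoxic reference compound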
Conditions: A2780 ovarian cancer cytotoxicity; series mostly up to 35 µM; activity change, negative = cytotoxicity: at the top concentration

SMILES | activity change, negative = cytotoxicity
CCCN(C)C[C@H]1OCCCC[C@@H](C)Oc2ccc(NC(=O)c3ccccc3)cc2C(=O)N([C@H](C)CO)C[C@H]1C | 26.7%
C[C@H](CO)N1C[C@H](C)[C@@H](CN(C)Cc2ccc(Cl)c(Cl)c2)OCCCC[C@H](C)Oc2ccc(NC(=O)Nc3ccc(C(F)(F)F)cc3)cc2C1=O | 6.59%
Cc1ccc(S(=O)(=O)N(C)C[C@@H]2OCCCC[C@H](C)Oc3ccc(NS(=O)(=O)c4ccc(Cl)cc4)cc3C(=O)N([C@H](C)CO)C[C@H]2C)cc1 | -21%
C[C@@H]1CN([C@@H](C)CO)C(=O)Cc2cc(NC(=O)Nc3ccc(C(F)(F)F)cc3)ccc2O[C@H]1CN(C)S(=O)(=O)c1ccc(F)cc1 | 25.4%
O=C(CN1C(=O)c2ccccc2S1(=O)=O)c1ccccc1Cl | 13.2% [at 50 µM]
C[C@@H]1CCCCO[C@H](CN(C)C)[C@H](C)CN([C@H](C)CO)C(=O)c2cc(NC(=O)Nc3cccc4ccccc34)ccc2O1 | -2.77%
COc1ccc(S(=O)(=O)Nc2ccc3c(c2)CC(=O)N([C@H](C)CO)C[C@H](C)[C@@H](CN(C)Cc2ccc(-c4ccccc4)cc2)O3)cc1 | -0.136%
C[C@H]1CCCCO[C@@H](CN(C)C(=O)Nc2ccc(C(F)(F)F)cc2)[C@@H](C)CN([C@@H](C)CO)C(=O)c2cc(NS(=O)(=O)c3cn(C)cn3)ccc2O1 | 5.54%
C[C@@H]1CCCCO[C@@H](CN(C)C(=O)Cc2ccccc2)[C@@H](C)CN([C@@H](C)CO)C(=O)c2cc(NC(=O)Nc3ccc(C(F)(F)F)cc3)ccc2O1 | 1.49%
O=C(C[C@H]1CC[C@H]2[C@@H](COC[C@@H](O)CN2S(=O)(=O)c2ccccc2Cl)O1)N1CCC(Cc2ccccc2)CC1 | -5.44%
C[C@@H]1CN([C@@H](C)CO)C(=O)Cc2cc(NC(=O)Nc3ccc(C(F)(F)F)cc3)ccc2O[C@H]1CN(C)Cc1ccc(Cl)c(Cl)c1 | 25.6%
C[C@@H]1CCCCO[C@@H](CN(C)C(=O)C2CCCCC2)[C@H](C)CN([C@H](C)CO)C(=O)c2cc(NC(=O)Nc3ccc(F)cc3)ccc2O1 | -12.7%

From PubChem BioAssay
